Screening results: PubChem BioAssay, National Center for Advancing Translational Sciences (NCATS)
HCV inh: HCV inhibition; Huh7.5.1 HCVcc-Cre infection, luciferase reporter, 44 h; Potency, µM (series often up to 41.8 µM), hits mostly inhibitors; hit rate 3.4% among 340,000
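Antiviral activity was scored by luciferase reporter output from cells infected with HCVcc-Cre (~0.5 moi) in presence of compound, 44 h infection period, cells seeded 1,000/well 4 h prior.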
Pf growth 96h: inhibits malaria parasite growth, 96 h; P. falciparum luciferase reporter growth, 96 h; Potency, µM (doses to about 28.7 µM), hits mostly inhibitors; hit rate 6.9% among 320,000; AID 504834
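Parasite growth measured via integrated firefly luciferase reporter in P. falciparum. Infected erythrocytes at 2% hematocrit, 0.05% parasitemia final were treated 96 hours at 37 C under 5% CO2, and luminescence was read.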
Pf growth 48h: inhibits P. falciparum growth in the first generation, 48 h. P. falciparum luciferase growth in erythrocytes, 48 h. Potency, µM (doses to about 28.7 µM), usual class: inhibitors. hit rate 5.9% among 310,000. AID 504832
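A one-generation exposure of luciferase-tagged malaria parasites in RPMI 1640/Albumax erythrocyte culture, 37 C and 5% CO2. Inhibition is inferred from decreased luminescence after adding detection reagent.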
CHX counter: affects cycloheximide protein synthesis inhibition readout, counter-screen; cell reporter, cycloheximide protein synthesis inhibition counterscreen; max response, %; hit rate 12% among 300,000; in the data active means max response mostly above about 13%, no sharp cut-off; inactive means mostly below about 14%; further: read at 38.3 µM for the half of the compounds with a filed dose
HCMV inh: inhibitors of human cytomegalovirus; activity change, negative = inhibition, % at 57.5 µM; HFF cells, HCMV-luciferase reporter, 72 h; stronger effect = lower value; hit rate 4.5% among 410,000; in the data active means activity change below about -60%; inconclusive means no clear call, values can overlap the other calls; inactive means above about -39%
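Compounds were evaluated in HFFs infected with an HCMV luciferase reporter virus (MOI 1 PFU/cell). Luciferase in lysates collected 72 h post infection served as the replication measure.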
Shiga inhibitor: inhibitors of Shiga toxin in Vero cells; hit rate 9.2% among 290,000; Vero cells, Shiga toxin protein synthesis inhibition reporter; inhibition, % at 38.7 µM; AID 2315; in the data active means inhibition mostly above about 28%, no sharp cut-off; inactive means mostly below about 43%
Of the large screens only hits and unclear results are named; the others gave an inactive call; ! = not confirmed by another sample. This is a sample that favours compounds with a hit; in the whole collection about 21% have one here. Unless noted, the call rests on the fitted dose curve; in most records, active means well fitted inhibition curve with a large enough effect; inconclusive means small, poorly fitted or top-dose-only effect, or another doubt; inactive means no such curve, though single readings can be large or run the other way.

Cc1c(NC(=O)c2cc(-c3ccccc3)nc3ccccc23)c(=O)n(-c2ccccc2)n1C	none (no result: Pf growth 96h, Pf growth 48h, CHX counter, Shiga inhibitor)
CCOC(=O)c1cccc(NC(=O)c2cccnc2)c1	none
Cc1cccc2cc(C(c3nnnn3C(C)(C)C)N3CCN(C(=O)c4ccco4)CC3)c(=O)[nH]c12 (stereo not drawn)	Pf growth 48h 3.3µM
CCNC(=O)C1CCCN(C(=O)c2c(-c3ccccc3)noc2C)CC1 (stereo not drawn)	none (no result: HCV inh, Pf growth 96h, Pf growth 48h, CHX counter, Shiga inhibitor)
O=C(C[C@H]1C(=O)N(CCc2ccccc2)C[C@@H]1Cc1ccccc1)Nc1ccccc1	Pf growth 96h 10µM, Pf growth 48h inconclusive
c1ccc2c(c1)[IH]c1ccccc1-2	HCV inh 0.028µM, HCMV inh -100 (no result: Pf growth 96h, Pf growth 48h, CHX counter, Shiga inhibitor)
O=S(=O)(NCC1CN(S(=O)(=O)c2c(F)cccc2F)C1)c1ccc2c(c1)OCCO2	HCMV inh -62.4 (no result: HCV inh)
Cc1ccc(NC(=O)CN2C(=O)C3CC=C(Cl)CC3C2=O)cc1 (stereo not drawn)	none
Cc1ccc(S(=O)(=O)NC2CC(=O)N(c3ccc4c(c3)OCCO4)C2)cc1 (stereo not drawn)	HCV inh inconclusive (no result: CHX counter, Shiga inhibitor)
N#CC1=C(N)Oc2c(ccc3cccnc23)C1c1ccccc1 (stereo not drawn)	HCV inh inconclusive, Pf growth 96h inconclusive, Pf growth 48h 13µM
CCN(CC)c1ccc(NC(=O)C2CCCC2)cc1	Pf growth 96h inconclusive, Pf growth 48h inconclusive (no result: Shiga inhibitor)
COc1ccc(-n2nc3cc(C)c(NC(=O)c4ccc(-c5ccc(Br)cc5)o4)cc3n2)cc1	none (no result: HCV inh, Pf growth 96h, Pf growth 48h, CHX counter, Shiga inhibitor)
COc1ccc(CCNC(=O)CC(NS(=O)(=O)c2ccc(NC(C)=O)cc2)C(C)C)cc1OC (stereo not drawn)	Pf growth 96h inconclusive
COc1ccc(/C=N\NC(=O)c2cc(O)c(O)c(O)c2)cc1CN1CCN(c2ccc(F)cc2)CC1	HCV inh inconclusive, Pf growth 96h inconclusive, Pf growth 48h 4.65µM
CCn1c(NCc2ccc3c(c2)OCO3)nc2ccccc21	Pf growth 96h inconclusive, CHX counter 22
Cc1ccccc1C(=O)NC(=S)NCCc1ccccc1	none
CCN(c1ccccc1)S(=O)(=O)c1ccc(OC)c(NC(=O)C2=NN(c3ccccc3)C(=O)CC2)c1	HCV inh inconclusive, Pf growth 96h inconclusive, Pf growth 48h 12µM (no result: CHX counter, Shiga inhibitor)
Cc1ccc(-n2ncc3c(NC4CCCC4)ncnc32)cc1	none (no result: HCV inh, Pf growth 96h, Pf growth 48h, CHX counter, Shiga inhibitor)
N#C/C(=C/C=C/c1ccccc1)C(=O)Nc1ccccc1	Pf growth 96h inconclusive, Pf growth 48h 3.3µM
O=C(NC1CC1)c1ccc2c(c1)N(Cc1ccccc1)CCS2	Pf growth 96h 11.7µM
CC(C)CC(NC(=O)OC(C)(C)C)c1cn([C@@H](CCCCNC(=O)OC(C)(C)C)C(=O)N2CCN(C(=O)OC(C)(C)C)CC2)nn1 (stereo partly drawn)	Pf growth 96h 3.7µM, Pf growth 48h inconclusive
Cc1c(NC(=O)c2ccc(COc3ccc4ccccc4c3)o2)c(=O)n(-c2ccccc2)n1C	Pf growth 48h inconclusive, CHX counter 30.7, Shiga inhibitor 91.2
C/C(CC(=O)Nc1ccccn1)=N\NC(=O)c1ccc([N+](=O)[O-])cc1Cl	Pf growth 96h inconclusive
O=c1c2c3c(sc2ncn1/N=C/c1ccco1)CCCC3	Shiga inhibitor 76 (no result: Pf growth 96h)
CCCN(CCC)C(=O)CC(c1ccccc1)c1ccco1 (stereo not drawn)	Pf growth 96h inconclusive, Pf growth 48h 12µM
CC(C)(C)NC(=O)COC(=O)/C=C/c1ccc(F)cc1	CHX counter 24, HCMV inh inconclusive
CCOc1ccc(-c2nc(CSCC(=O)N3CCN(c4cccc(OC)c4)CC3)c(C)o2)cc1	HCV inh 13µM, Pf growth 96h inconclusive, CHX counter 16, HCMV inh -77, Shiga inhibitor 75 (no result: Pf growth 48h)
Cc1ccc(Nc2nc(C(=O)N3CCC(C(=O)N4CCN(C)CC4)CC3)cs2)cc1	CHX counter 19 (no result: Pf growth 96h)
O=C(NCc1ccc(Cl)cc1)C1CCN(S(=O)(=O)c2ccc3c(c2)CCCN3C(=O)C2CCC2)CC1	none (no result: HCV inh, Pf growth 96h, Pf growth 48h, CHX counter, Shiga inhibitor)
CCOc1cc(/C=C2\N=C(SC(C)C(N)=O)N(c3ccc(OC(F)F)cc3)C2=O)ccc1O (stereo not drawn)	HCV inh inconclusive, Pf growth 96h 1.2µM, HCMV inh -62
Cc1ccc(C(=O)N2CCN(c3ccc(NC(=O)Cc4ccccc4)cc3)CC2)cc1	Pf growth 48h inconclusive, HCMV inh inconclusive
Cc1c(N(C)S(=O)(=O)c2ccc(Cl)c(C(=O)NCC(C)(C)N3CCOCC3)c2)c(=O)n(-c2ccccc2)n1C	none (no result: Pf growth 96h, Pf growth 48h, CHX counter, Shiga inhibitor)
Nc1ccc2c(c1)nnn2-c1ccccc1	CHX counter 32
COC(=O)N1CCN(c2ccc(Cl)c(Cl)c2)CC1	none (no result: Pf growth 96h)
CCc1ccc(CNC(=O)c2cc(-c3ccc(Br)s3)nc3ccccc23)cc1	none (no result: HCV inh, Pf growth 96h, Pf growth 48h, CHX counter, Shiga inhibitor)
C=CCNc1nc2ccccc2nc1NS(=O)(=O)c1ccc(Cl)cc1	none
CCn1c(C)c(C)c2cc(C(=O)NCCCN3CCCCC3C)ccc21 (stereo not drawn)	HCMV inh active!
O=C(NCCC1=CCCCC1)C1COc2ccccc2O1 (stereo not drawn)	CHX counter 19.9, Shiga inhibitor 53.5
CSc1nc2ccc(NC(=O)c3ccc(Cl)s3)cc2s1	none
CCOc1ccccc1C(=O)N[C@H](C(=O)Nc1ccc(OC)c(S(=O)(=O)N2CCOCC2)c1)C(C)C	HCV inh inconclusive, Pf growth 96h inconclusive, Pf growth 48h 13µM
O=C(Nc1ccccc1)N(c1ccccc1)C1C=CS(=O)(=O)C1 (stereo not drawn)	none
CCN(CC(=O)Nc1ccc(OC)cc1)C(=O)c1cccc(S(=O)(=O)N2CCN(c3ccccc3)CC2)c1	none (no result: HCV inh, Pf growth 96h, Pf growth 48h, CHX counter, Shiga inhibitor)
COCCNC(=S)N(CCc1c(C)[nH]c2ccc(F)cc12)Cc1ccco1	HCV inh inconclusive, Pf growth 48h inconclusive, HCMV inh inconclusive
O=C(CNS(=O)(=O)c1ccccc1)N/N=C/c1ccccc1[N+](=O)[O-]	HCMV inh -64.5
CSc1nnc(C(C)(C)C)c(=O)n1/N=C/c1ccc(C(C)C)cc1	Pf growth 48h inconclusive, HCMV inh -63
